Screening results (PubChem BioAssay)
Mtb betalactam = beta-lactam sensitization of Mtb H37Rv; M. tuberculosis H37Rv growth with meropenem, percent inhibition; inhibition, % at 25 µM; 330,000 compounds, 0.27% hits;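 further: growth measured after seven days incubation then overnight dye step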
CCHF vOTU inh = CCHFV vOTU protease inhibition. Pep-AMC fluorescence. inhibition, % at 11.5 µM. 370,000 compounds, 0.55% hits; in the data active means inhibition above about 30%
GDH-TPI counter-1 = inhibits GDH-TPI coupling enzymes, artifact for Mtb FBA screen. AID 588335. 360,000 compounds, 1.2% hits. inhibition, % at 4.8 µM. GDH-TPI coupled enzyme counterscreen, NADH absorbance; in the data active means inhibition above about 30%
FBA Mtb inh = Mtb fructose-bisphosphate aldolase inhibition; P9WQA3; purified M. tuberculosis FBA, fluorescence read-out; inhibition, % at 1 µM; 360,000 compounds, 2.3% hits; AID 588726; in the data active means inhibition above about 27%
RecA splice inh = blocks M. tuberculosis RecA intein splicing | 290,000 compounds, 0.75% hits | cell-free RecA intein splicing, fluorescence | inhibition, % (concentration not given with the values); in the data active means inhibition above about 30%; inconclusive means no clear call, values can overlap the other calls
Target sequence (P9WHJ3 whole entry, looked up, canonical isoform): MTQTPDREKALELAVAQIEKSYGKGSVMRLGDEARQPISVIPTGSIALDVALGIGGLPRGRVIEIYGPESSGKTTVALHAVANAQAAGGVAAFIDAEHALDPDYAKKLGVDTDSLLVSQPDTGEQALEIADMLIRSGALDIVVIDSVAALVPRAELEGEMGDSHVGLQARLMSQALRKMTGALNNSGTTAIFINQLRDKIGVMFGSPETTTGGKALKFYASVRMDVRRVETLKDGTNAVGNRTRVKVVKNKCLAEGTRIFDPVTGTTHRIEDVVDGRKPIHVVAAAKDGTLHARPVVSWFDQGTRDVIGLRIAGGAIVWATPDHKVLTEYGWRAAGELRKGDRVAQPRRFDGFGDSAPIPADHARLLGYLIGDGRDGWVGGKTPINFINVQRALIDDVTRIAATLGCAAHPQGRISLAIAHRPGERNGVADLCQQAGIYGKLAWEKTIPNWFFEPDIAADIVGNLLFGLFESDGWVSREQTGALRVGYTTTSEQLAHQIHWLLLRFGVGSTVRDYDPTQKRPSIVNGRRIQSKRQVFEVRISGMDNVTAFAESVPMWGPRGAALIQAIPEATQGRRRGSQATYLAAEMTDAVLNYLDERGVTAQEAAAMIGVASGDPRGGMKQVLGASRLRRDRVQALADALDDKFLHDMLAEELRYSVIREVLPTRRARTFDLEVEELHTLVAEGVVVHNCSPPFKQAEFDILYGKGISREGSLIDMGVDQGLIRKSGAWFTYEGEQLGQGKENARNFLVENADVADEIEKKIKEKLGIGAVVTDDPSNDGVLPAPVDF
Mtb FBA confirm = Mtb FBA inhibition, confirmed | shares compounds with FBA Mtb inh | 5,600 compounds, 78% hits | AID 651616 | purified M. tuberculosis FBA, fluorescence read-out | inhibition, % at 1 µM; in the data active means inhibition above about 27%
GDH-TPI counter-2 = counter-screen for M. tuberculosis FBA inhibitors: GDH-TPI coupled enzyme inhibition; shares compounds with FBA Mtb inh; GDH-TPI coupled enzyme counterscreen, fluorescence; inhibition, % at 1 µM; 5,600 compounds, 81% hits; AID 652141; in the data active means inhibition above about 10%
GDH-TPI DR = counter-screen for M. tuberculosis FBA inhibitors: GDH-TPI dose response | shares compounds with FBA Mtb inh | GDH-TPI coupled enzyme assay, fluorescence, artifact counterscreen | IC50, µM | 170 compounds, 79% hits | AID 652145
Numbers stand for hits; 0 = inactive; ? = inconclusive; - = not tested or not shown; + = active, no number. This is a sample that favours compounds with a hit; in the whole collection about 4.2% have one here. Unless noted, how the calls were made is not given here.

SMILES | Mtb betalactam | CCHF vOTU inh | GDH-TPI counter-1 | FBA Mtb inh | RecA splice inh | Mtb FBA confirm | GDH-TPI counter-2 | others
O=C(C(=O)N1CCC(CNS(=O)(=O)Cc2ccccc2)CC1)c1cccs1 | - | 0 | - | - | - | - | -
COc1ccccc1NC(=O)Nc1ccccc1C#N | 0 | 0 | 0 | 0 | 0 | - | -
Cc1ccc2cc3cc(C(=O)NCCCN4CCCCCC4)oc3nc2c1 | 0 | 0 | 0 | 74.5 | 0 | 96.6 | 46.8
CCN(CC)c1ccc(/C=N/NC(=O)CNC(=O)c2ccc3c(c2)OCCO3)cc1 | 0 | 0 | 41.6 | 46.5 | 0 | 53.5 | 47.0
CN1CCCCC(NC(=O)c2ccc3ccccc3c2)C1=O (stereo not given) | - | 0 | - | - | - | - | -
Cn1c(=O)c(=O)n(C)c2cc(S(=O)(=O)N3CCN(Cc4ccc5c(c4)OCO5)CC3)ccc21 | - | 0 | - | - | - | - | -
COc1ccc(N2C(=O)[C@@H]3[C@H](C2=O)[C@H]2c4ccccc4C=CN2[C@@H]3C(=O)Nc2ccccc2)cc1 | 0 | 0 | 0 | 0 | - | - | -
CNc1cc(-c2cc(OC)ccc2OC)ncn1 | - | 0 | 0 | 83.9 | - | 0 | 0
O=C(Cc1ccccc1)NNc1c2ccccc2nc2ccccc12 | 0 | 0 | 0 | 0 | 0 | - | -
COc1ccc(-c2[nH]ncc2C2N=C(N)Nc3nc4ccccc4n32)cc1 (stereo not given) | 0 | 0 | 0 | 33.9 | 0 | 70.0 | 51.9
Cc1ccc(F)cc1-c1nc(NCC2CC2)nc2ccsc12 | - | 0 | 0 | 46 | - | 70 | 56
C#CCOc1ccc2c3c(c(=O)oc2c1)CCCC3 | 0 | 0 | 0 | 46 | - | + | +
CCCCc1cc(=O)oc2cc(OCC(=O)NC3CCN(Cc4ccccc4)CC3)ccc12 | 0 | 0 | 0 | 0 | 0 | - | -
CC(Oc1ccc(Cl)cc1Cl)C(=O)NCCN1CCOCC1 (stereo not given) | 0 | 0 | 0 | 0 | 0 | - | -
COC(=O)[C@]12C[C@H](CC(=O)N3CCCCC3)C(=O)N(Cc3ccco3)C1=C[C@H](C(C)(C)C)O[C@@H]2C | - | 0 | - | - | - | - | -
Cn1c(/C=C/c2ccccc2)nc2ccccc21 | 0 | 0 | 0 | 48 | 0 | 199 | 168
COCCN(Cc1ccc(C)cc1)C(=O)[C@@H](Cc1ccccc1)NC(=O)[C@H]1O[C@@H](n2ccc(=O)[nH]c2=O)[C@H](O)[C@@H]1O | - | 0 | - | - | - | - | -
CCNC(=O)/C(C#N)=C/c1c(N2CC(C)OC(C)C2)nc2ccccn2c1=O (stereo not given) | 0 | 0 | 0 | 0 | 0 | - | -
CC(=O)c1ccc(/C=C/c2nc3ccccc3n2C)o1 | 0 | 0 | 0 | 46 | 0 | 0 | 17
NS(=O)(=O)c1cccc(NC(=O)COC(=O)COc2ccc3ccccc3c2)c1 | 0 | 0 | 0 | 0 | 0 | - | -
CCN(CC)CCN1C(=O)c2ccccc2NC1c1ccc(C)cc1 (stereo not given) | ? | 0 | 0 | 78.8 | 0 | 63.3 | 38.5
CCNS(=O)(=O)c1ccc2c3c(cccc13)C(=O)N2 | 0 | 0 | 0 | 65 | 0 | 53 | 38
CC(C)NCC(O)Cn1c2c(c3ccccc31)CCc1c-2cnn1-c1ccccc1 (stereo not given) | 0 | 0 | 0 | 32.8 | 0 | 0 | 0
Cc1cc(N2CCN(c3ccccn3)CC2)n2c(nc3ccccc32)c1C#N | - | 0 | 0 | 0 | 0 | - | -
O=C(OCc1cc(=O)oc2cc(O)ccc12)c1cc(S(=O)(=O)N2CCOCC2)ccc1F | 0 | 0 | 0 | 41 | 0 | 0 | 0
SMILES | Mtb betalactam | CCHF vOTU inh | GDH-TPI counter-1 | FBA Mtb inh | RecA splice inh | Mtb FBA confirm | GDH-TPI counter-2 | others
O=C(c1cc2cc(F)ccc2[nH]1)N1CCN(Cc2ccc3c(c2)OCO3)CC1 | 0 | 0 | 0 | 0 | 0 | - | -
CCC(NC(=O)Cc1c(C)c2c(cc(C)c3c(C)c(C)oc32)oc1=O)C(=O)O (stereo not given) | 0 | 0 | 0 | 37 | 0 | 193 | 179
O=C(N[C@H](C(=O)N1CCC[C@H]1C(=O)NCCc1ccccc1Cl)C1CCCCC1)c1cccs1 | - | 0 | - | - | - | - | -
COP(=O)(OC)c1nc(-c2ccc([N+](=O)[O-])cc2)oc1N1CCCCC1 | 0 | 0 | 0 | 0 | 0 | - | -
O=C(NCCc1ccccc1)OCc1cn(-c2ccccc2Cl)nn1 | - | 0 | - | - | - | - | -
Cc1cccn2c(=O)c3cc(C(=O)NCc4ccco4)c(=N)n(CCc4ccccc4)c3nc12 | 0 | 0 | 0 | 53.2 | - | 89.8 | 81.2
